Hits are enriched below; roughly 3.7% of the tested compounds scored in any of these assays.
FMDV inh: foot and mouth disease virus antiviral activity | FMDV antiviral cell-based qHTS | Potency, µM (titrated, usually from 57.9 µM), for the others: at the top dose activity change, negative = inhibition, usual class: inhibitors | 410,000 tested, 1.2% active; calls by dose curve; tested in HEK293T cells; note: read-out not given here; nearly all actives have a fitted effect of over 45% in size
RE007 growth inh: less growth of the S. pombe RE007 Vpr strain; S. pombe RE007 Vpr strain, BacTiter-Glo ATP luminescence, 24 h; Potency, µM (titrated, usually from 92.2 µM), for inactives: at the top dose activity change, negative = less growth, most hits filed as inhibitors; 360,000 tested, 0.21% active; active = well fitted falling curve with a large enough effect; inconclusive = small, poorly fitted or top-dose-only effect; inactive = no such curve, though single readings can be large or run the other way; note: nearly all actives have a fitted effect of over 50% in size
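Fission yeast strain RE007, carrying one chromosomally integrated HIV-1 vpr copy, was seeded at OD 0.01 in PMG+AL medium with 23 nL pinned compound. After 24 h at 30 °C and 99% humidity, viability was read by BacTiter-Glo luminescence.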
Tb PYK inh: blocks Trypanosoma brucei pyruvate kinase | Potency, µM (top dose mostly 76.8 µM), without a hit: top-dose activity, negative = inhibition, actives largely listed as inhibitors | 410,000 tested, 0.12% active | TbPYK enzyme, Kinase-Glo Plus ATP luminescence, 45 min | Q57TT1; note: nearly all actives have a fitted effect of over 50% in size
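Luminescence from Kinase-Glo Plus, added after a 45-minute room-temperature reaction, served as the end-point read-out. The enzyme and substrate were preincubated with compound before ADP (130 uM final) initiated turnover. Concentration-effect curves came from normalized qHTS data.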
Sm TGR block: S. mansoni TGR enzyme inhibition | Q962Y6 | purified TGR, DTNB reduction, TNB absorbance 405 nm | Potency, µM (doses to about 114 µM), without a hit: top-dose activity change, negative = inhibition, most hits filed as inhibitors | 360,000 tested, 3% active | AID 485364; note: nearly all actives have a fitted effect of over 60% in size
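Kinetic colorimetric format: TGR-catalysed, NADPH-driven DTNB reduction monitored via TNB absorbance. Enzyme dispensed at 20 nM; compound exposure 15 min at room temperature before reaction start.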
* marks the source's active call; other numbers are inactive results; ? = inconclusive; . = no result given; [ ] = remark or other dose. Unless noted, calls come from the whole dose curve; as a rule, active = well fitted curve in the direction sought with a large enough effect; inconclusive = small, poorly fitted or top-dose-only effect, or another doubt; inactive = no such curve, though single readings can be large; an effect the other way counts as inactive or inconclusive. % is set by controls: 0 for no effect and ±100 for the full control effect; potency is the fitted concentration of half-maximal effect.

SMILES | FMDV inh | RE007 growth inh | Tb PYK inh | Sm TGR block
CC1=C(C(=O)Nc2ccccc2)C(c2ccco2)n2ncnc2N1 (configuration not stated) | . | 1.3% | -5.4% | -3.4%
COc1ccc(OCC(=O)NNc2c3ccccc3nc3ccccc23)cc1 | 22.4µM* | -0.2% | -9.8% | -8.4%
O=C(CCc1nc(-c2ccccc2)no1)NCc1ccco1 | 1.9% | 4.0% | -15.4% | 44.7µM*
COc1cc(/C=N/Nc2cccc(C)c2)ccc1OC(=O)c1cccs1 | 24.1% | 137.9% | -12.2% | -28.8%
CCc1c(O)nc(SC2CC(=O)N(c3ccc(F)c(Cl)c3)C2=O)[nH]c1=O (configuration not stated) | -3.2% | -2.6% | -4.5% | ?
CCCN1CCC(=O)N([C@H](CSc2ccc(OC)cc2)Cc2ccccc2)CC1 | -21.9% | 4.6% | 4.4% | 20µM*
COc1ccc(NC(=O)Cn2c(SCc3ccc(F)cc3)nc3cccnc32)cc1OC | 2.2% | . | -1.3% | -1.1%
CCC(c1nnnn1-c1ccc2c(c1)OCCO2)N1CCN(c2ccc(F)cc2)CC1 (configuration not stated) | ? | 0.8% | -3.3% | .
Cc1cc(C(F)(F)F)nn1Cc1ccc(C(=O)NCc2ccco2)o1 | -14.4% | 5.8% | -9.4% | 11.2µM*
Cc1cc(C)c(O)c(N)c1 | . | . | . | 3.16µM*
O=C1CCCC(O)=C1C1C2=C(CCCC2=O)OC2=C1C(=O)CCC2 | -3.3% | -26.5% | 6.2% | -6.2%[57.1 µM]
COCc1c(C(=O)N2CCN(c3ccccc3O)CC2)cnn1-c1nccc(-c2cccs2)n1 | -17.4% | . | . | .
O=C(c1ccc(CS(=O)(=O)c2c(Cl)cccc2Cl)o1)N1CCCC1 | -20.9% | 6.5% | -3.9% | 35.5µM*
CCC(=O)N1N=C(c2cccs2)CC1c1ccc(C)cc1 (configuration not stated) | 7.0% | 18.9% | -5.5% | -16.3%
COc1cccc(N2CCN(C(=O)C3CCCN(S(=O)(=O)c4cccc5nsnc45)C3)CC2)c1 (configuration not stated) | -23.8% | . | 1.7% | -4.7%
O=C(Nc1ccc2c(c1)nc1n2CCN(Cc2ccccc2)C1)NC1CCCCC1 | 22.8% | -13.0% | 0.1% | ?
Cc1cc(C)c2[nH]c(=O)c(CN(CC3CCCO3)C(=S)NCc3ccco3)cc2c1 (configuration not stated) | 2.8% | 8.8% | 10.5% | -4.8%
CCOC(=O)C1CCCN(C2CC(=O)N(c3ccc(N4C(=O)CC(N5CCCC(C(=O)OCC)C5)C4=O)cc3)C2=O)C1 (configuration not stated) | 6.0% | 1.1% | 0.3% | 20µM*
C[C@]12CC[C@@H]3c4ccc(OC(=O)N(CCCl)CCCl)cc4CC[C@@H]3[C@H]1CC[C@@H]2OP(=O)(O)O | . | . | 3.0% | .
COCc1ccc(C(=O)Nc2ccccc2C(=O)NCc2cccnc2)cc1 | 32.2% | -4.0% | -5.2% | -2.4%
CC(/C=C/C=C/c1ccccc1)=N\NC(=O)c1cccnc1 | -15.6% | -8.5% | 5.9% | ?
Cc1[nH]c2ccccc2c1C(c1ccncc1)N1CCN(c2ccccn2)CC1 (configuration not stated) | -21.6% | -0.9% | 14.8% | 1µM*
CCC1(C2CCN(C(=O)c3cc(C)cc(C)c3)CC2)NC(=O)N(CCc2scnc2C)C1=O (configuration not stated) | -9.3% | . | . | .
CC(C)(C)N1C(=O)c2ccc(C(=O)NCc3ccco3)cc2C1=O | 25.0% | -15.1% | -9.2% | 25.1µM*
CN1CCCC(CN2c3ccccc3Sc3ccccc32)C1 (configuration not stated) | 0.0% | 0.2%[18.4 µM] | 2.0% | -2.0%
SMILES | FMDV inh | RE007 growth inh | Tb PYK inh | Sm TGR block
Cc1ccc(CNC(=O)c2ccc(CS(=O)Cc3ccccc3Cl)o2)cc1 (configuration not stated) | -9.4% | 0.8% | -9.8% | 35.5µM*
COc1ccc(/C=N/c2oc(C)c(C)c2C#N)c(OC)c1 | 6.3% | 6.7% | -8.1% | 50.1µM*
CCOCCCNC(=O)c1cnc2sc(N3CCCCC3)nn2c1=O | -15.6% | . | 2.2% | 9.4%
CCc1cccc(C)c1NC(=O)C(CC)Sc1nncn2c1cc1occc12 (configuration not stated) | 0.0% | . | -0.3% | -5.9%
Cc1ccc(C)c(NC(=O)CN(C)C(=O)c2cccc(S(=O)(=O)N3CCN(Cc4ccccc4)CC3)c2)c1 | 14.1µM* | 7.0% | 2.5% | -3.0%
CCOc1cc2[nH]c(=O)n(CCCCC(=O)N3CCN(c4cccc(Cl)c4)CC3)c(=O)c2cc1OCC | 25.1µM* | . | -6.6% | -1.6%
Cc1ccc(Cl)cc1N1CCN(C(=O)c2cc3c(=O)n(C)c4ccccc4c3n2C)CC1 | 8.91µM* | 3.1% | 1.7% | 0.0%
CCCc1nc2sc3c(SCC(=O)NCc4ccco4)ncnc3c2c2c1CCC2 | 2.1% | 4.4% | -10.1% | 15.8µM*
COc1ccc(C2/C=C\CN(Cc3ccco3)CC(=O)N2Cc2ccc(F)cc2)cc1 (configuration not stated) | -20.3% | -1.1% | -3.1% | 31.6µM*
COc1cccc(Nc2ncnc3ccccc23)c1 | . | -11.3% | 1.1% | 5.8%
COc1cccc(NC(=O)c2cc(-c3ccco3)nc3ccccc23)c1 | -12.5% | 11.3% | 1.0% | .
Cc1nn2c(=O)cc(COC(=O)c3ccc(NC(=O)c4cccc(Br)c4)cc3)nc2s1 | 17.8µM* | . | -2.2% | -1.4%
COc1cccc(CN2C(=O)C(C)N(C(=O)c3c(F)cccc3F)c3ccccc32)c1 (configuration not stated) | 28.2µM* | -9.6% | 3.7% | -24.4%
CCc1ccc(NC(=O)C(=O)N/N=C(\C)CC(=O)Nc2ccc(OC)cc2)cc1 | 28.7% | 6.8% | 2.4% | 44.7µM*
CCCCCCCCCCCCCCC(C(=O)O)C(O)(CC(=O)OC)C(=O)O (configuration not stated) | -2.8% | . | . | .
CCCc1c(-c2ccccc2F)ncn1CCc1ccccc1OC | 31.6µM* | -15.8% | -5.9% | .
COc1ccccc1-c1ccnc(-n2ncc(C(=O)NC(c3cccnc3)C(F)(F)F)c2C)n1 (configuration not stated) | -23.8% | . | . | .
O=C(NCCCO)/C(=C\c1ccco1)NC(=O)c1ccc(Br)o1 | 0.0% | -10.7% | 4.4% | ?
Cc1ccc(S(=O)(=O)c2nc(-c3ccccc3)oc2NCCN2CCOCC2)cc1 | -5.3% | 19.7% | -11.3% | 44.7µM*
COc1ccc(C(=O)Nn2c(SCC(=O)NC3CCCCC3)nc3ccccc3c2=O)cc1 | 12.6µM* | -0.2% | 2.5% | -25.8%
CCCC1=C(C(=O)OCC)C(c2ccco2)C(C#N)=C(N)O1 (configuration not stated) | 7.1% | -0.4% | 0.9% | 31.6µM*
c1nc(N2CCOCC2)c2c3c(sc2n1)CCCC3 | ? | -17.4% | -5.4% | -1.8%
CCOCCCNC(=O)C1CCCN(Cc2nc(-c3ccc(CC)cc3)oc2C)C1 (configuration not stated) | ? | . | 1.9% | 5.0%
CC(=O)Nc1nc(-c2ccc3c(c2)CC(C)N3C(=O)C2CC2)c(C)s1 (configuration not stated) | 0.0% | 42.0% | -11.6% | -22.7%
COc1ccc(OC)c(C2NC(=O)N(C)C(C)=C2C(=O)OCc2ccccc2)c1 (configuration not stated) | ? | 1.2% | -1.0% | 4.9%
CCOc1ccc(S(=O)(=O)N2CCN(S(=O)(=O)c3ccc(C(C)=O)cc3)CC2)cc1 | -14.9% | 3.0% | -10.6% | -19.2%
Cc1ccc(NC(=S)NCc2ccccc2)cc1C | 1.7% | 4.2% | 2.5% | .
CCCCCOc1ccc(C(=O)CCN2CCOCC2)cc1 | 5.2% | 17.8µM* | -5.0% | 3.98µM*
Cc1[nH][nH]c(=O)c1C(c1ccc(-c2ccc(Cl)c(Cl)c2)o1)c1c(C)[nH][nH]c1=O | -19.4% | 14.5% | -11.3% | 39.8µM*

Screens from PubChem.
